{"source": "PubChem BioAssay (NCATS)", "note": "Several values for one entry are separate records, joined by “and”; a condition that tells them apart may be missing. Equal values may be shown once. Records with an inconclusive call do not appear. Activity calls are given as the source filed them. The call rests on the fitted dose curve; in most records, active means well fitted activation curve with a large enough effect; inconclusive means small, poorly fitted or top-dose-only effect; inactive means no such curve, though single readings can be large or run the other way. Potency means the concentration at half of the fitted maximal effect."}
{"molecular_target": "Cellular tumor antigen p53 (Homo sapiens) (UniProt P04637)", "sequence (P04637 whole entry, looked up)": "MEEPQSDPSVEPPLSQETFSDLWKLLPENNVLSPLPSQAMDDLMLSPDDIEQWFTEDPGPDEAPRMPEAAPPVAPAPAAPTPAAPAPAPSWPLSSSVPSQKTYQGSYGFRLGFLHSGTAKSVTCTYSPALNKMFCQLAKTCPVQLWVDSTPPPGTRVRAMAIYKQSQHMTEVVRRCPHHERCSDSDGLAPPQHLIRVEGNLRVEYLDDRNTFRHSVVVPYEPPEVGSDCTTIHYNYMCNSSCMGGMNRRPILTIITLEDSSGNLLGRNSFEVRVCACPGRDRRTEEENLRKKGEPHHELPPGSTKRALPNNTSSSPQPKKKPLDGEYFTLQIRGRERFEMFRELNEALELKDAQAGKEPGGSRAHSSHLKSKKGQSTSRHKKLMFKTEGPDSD", "assay": "Primary qHTS for small molecule compounds that upregulate eGFP-tagged delta133p53alpha (in N-terminal) cells. (AID 2060322); further: nearly all actives have a fitted effect of over 75% in size;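 on activation: cells pre-induced with doxycycline then dosed without doxycycline; series mostly up to about 56 µM; 0% = DMSO vehicle and 100% = reference activator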", "details": "NCI-H358 eGFP-delta133p53alpha fluorescence, 24 h; activation: active compounds read high", "procedure,_shortened": "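NCI-H358 cells pre-induced 24 h with 10 ng/ml doxycycline for eGFP-delta133p53alpha, plated dox-free and exposed 24 h at 37C to titrated compounds. Fixed, Hoechst-stained; gated GFP peak intensity by laser scanning cytometry, normalized to DMSO (0%) and 57.5 uM 5-azacytidine (100%).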"}
{"smiles": "Cc1c(-c2ccccc2)oc2c(C(=O)OCCN3CCCCC3)cccc2c1=O", "activation": "-16.7% (inactive)"}
{"smiles": "Oc1cn2c(n1)Nc1ccc(Cl)c(Cl)c1C2", "activation": "-8.37% (inactive)"}
{"smiles": "O=C(CCl)Nc1ccc(S(=O)(=O)c2ccc(NC(=O)CCl)cc2)cc1", "activation": "4.47% (inactive)"}
{"smiles": "OC(CCN1CCCCC1)(c1ccccc1)c1ccccc1", "activation": "1.69% (inactive)"}
{"smiles": "CC(=O)c1ccc(O)c(C(N)=O)c1", "activation": "-19.8% (inactive)"}
{"smiles": "NS(=O)(=O)c1ccc(N2CCCCS2(=O)=O)cc1", "activation": "7.34% (inactive)"}
{"smiles": "COC(=O)c1c(Cl)c(Cl)c(C(=O)OC)c(Cl)c1Cl", "activation": "-11.7% (inactive)"}
{"smiles": "CC(C)C(=O)SCCCCCCC(=O)Nc1nc(-c2ccccc2)cs1", "activation": "49.2% (inactive)"}
{"smiles": "NC1CCC(Nc2nc(Nc3ccc(C(=O)N4CCCCC4)cc3)c3ncn(-c4cccc(F)c4)c3n2)CC1", "note": "(stereo not given)", "activation": "-1.24% (inactive)"}
{"smiles": "C[C@]12CCC3=C4CCC(=O)C=C4CC[C@@H]3[C@H]1CC[C@@]2(O)CC#N", "activation": "7.95% (inactive)"}
{"smiles": "Cc1cc(CC(=O)O)c(C)n1-c1ccc(Cl)cc1", "activation": "5.86% (inactive)"}
{"smiles": "O=C(O)Cc1cccc2ccccc12", "activation": "1.67% (inactive) and -33.3% (inactive)"}
{"smiles": "CCCC(=O)c1cc(O)c(O)cc1O", "activation": "-37.9% (inactive)"}
{"smiles": "O=C(NC1CCN(CCc2c[nH]c3ccccc23)CC1)c1ccccc1", "activation": "2.51% (inactive)"}
{"smiles": "COc1ccc2c(c1)CC[C@H]1[C@@H]2CC[C@]2(C)[C@@H](NCCCCCCN3C(=O)C=CC3=O)CC[C@H]12", "activation": "38.4% (inactive)"}
{"smiles": "Cc1c(N(C)CS(=O)(=O)O)c(=O)n(-c2ccccc2)n1C", "activation": "-7.34% (inactive)"}
{"smiles": "OCc1c[nH]c2ccccc12", "Potency": "31.7 µM (active)"}
{"smiles": "COc1cc(Cl)cn2c(-c3cccc(NC4CNC4)n3)cnc12", "activation": "-0.246% (inactive)"}
{"smiles": "O=C(O)Cc1ccc2c(c1)C(=O)c1ccccc1CO2", "activation": "7.34% (inactive)"}
{"smiles": "CCCCOC(=O)CCCCCCCCC(=O)OCCCC", "activation": "-7.53% (inactive)"}
{"smiles": "Nc1ncnc2c1ncn2[C@@H]1O[C@@H](CO)[C@H](O)[C@H]1O", "activation": "-9.84% (inactive)"}
{"smiles": "Cc1cc(O)c2c(O)c3c(O)cccc3cc2c1", "activation": "0.837% (inactive)"}
{"smiles": "C[C@@H](O)[C@H](N)C(=O)O", "activation": "-18.4% (inactive)"}
{"smiles": "NC1CCN(c2nc3c(cc2F)c(=O)c(C(=O)O)cn3-c2ccc(F)cc2F)C1", "note": "(stereo not given)", "activation": "11.9% (inactive)"}
{"smiles": "CC(C)NCC(O)c1ccc2ccccc2c1", "note": "(stereo not given)", "activation": "-2.82% (inactive)"}
{"smiles": "CC(C)C(=O)OCc1cccc(OC(=O)[C@@H]2N3C(=O)[C@@H](NC(=O)Cc4ccccc4)[C@H]3SC2(C)C)c1", "activation": "-5.86% (inactive)"}
{"smiles": "NC(=O)CC[C@@H]1NC(=O)[C@H](Cc2ccccc2)NC(=O)[C@H](Cc2ccc(O)cc2)NC(=O)CCSSC[C@@H](C(=O)N2CCC[C@H]2C(=O)N[C@@H](CCCN=C(N)N)C(=O)NCC(N)=O)NC(=O)[C@H](CC(N)=O)NC1=O", "activation": "-3.35% (inactive)"}
{"smiles": "O=C(O)Cn1c(C(=O)Nc2nc(-c3ccccc3Cl)cs2)cc2ccccc21", "activation": "5.08% (inactive)"}
{"smiles": "Oc1ccccc1C=NCc1ccccc1", "activation": "-19.2% (inactive)"}
{"smiles": "N#CC(=C1Nc2ccccc2S1)c1ccnc(OCc2ccc(CN3CCOCC3)cc2)n1", "activation": "-32.5% (inactive)"}
{"smiles": "CCOC(=O)Oc1ccc(CCNC(=O)[C@H](CCSC)NC(C)=O)cc1OC(=O)OCC", "activation": "16.4% (inactive)"}
{"smiles": "CS(=O)(=O)c1ccc(-c2cn3ccccc3n2)cc1", "activation": "-26.8% (inactive)"}
{"smiles": "CCCOc1ccc2c(c1)CC[C@@H]1[C@@H]2CC[C@]2(C)C(OC)CC[C@@H]12", "note": "(stereo not given in full)", "activation": "0.565% (inactive)"}
{"smiles": "Cc1onc(-c2ccccc2)c1C(=O)N[C@@H]1C(=O)N2[C@@H](C(=O)O)C(C)(C)S[C@@H]12", "activation": "-7.66% (inactive)"}
{"smiles": "CN1CCN(C2=Nc3ccccc3Sc3ccc(Cl)cc32)CC1", "activation": "15.3% (inactive)"}
{"smiles": "CC1=C(CO)C(=O)O[C@@H]([C@@H](C)[C@H]2CC[C@H]3[C@@H]4C[C@H]5O[C@]56[C@@H](O)C=CC(=O)[C@]6(C)[C@@H]4CC[C@]23C)C1", "Potency": "3.85 µM (active)"}
{"smiles": "CNC(=O)c1c(I)c(NC(=O)CCCCC(=O)Nc2c(I)c(C(=O)O)c(I)c(C(=O)NC)c2I)c(I)c(C(=O)O)c1I", "activation": "-10% (inactive)"}
{"smiles": "CC1=C(C(=O)O)N2C(=O)[C@@H](NC(=O)[C@H](N)c3ccccc3)[C@H]2SC1", "activation": "-27.6% (inactive)"}
{"smiles": "CCCCCCCCCCCCCCCCN", "activation": "-20.1% (inactive)"}
{"smiles": "CCCCCCn1c(=O)c2c(ncn2C)n(C)c1=O", "activation": "-5.08% (inactive)"}
